Compound activity: PubChem, Broad Institute
An excerpt weighted towards active compounds, which were near 2.9% of everything screened.
MITF act – MITF TRPM1 promoter activation in melanoma cells. SK-MEL-5 TRPM1-promoter luciferase, 24 h; % of positive control, neutral wells = 0. activation, % at 12.5 µM. hit rate 0.75% among 300,000;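 active = mean activation of at least 80% with every replicate also reaching 80%; inconclusive = mean reaches 80% but some replicate falls short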
Wnt act – activators of Wnt/beta-catenin signaling; Wnt/beta-catenin reporter cell assay, activator, plate reader; activation, % at 9.35 µM; hit rate 1.2% among 300,000; AID 743398; in the data active = activation above about 30%, passing the limit was not always enough; inconclusive = no clear call, values can overlap the other calls
NSD2 HMT inh – blocks human histone methyltransferase NSD2; NSD2 peptide methylation, AlphaScreen, 120 min; inhibition, % at 12.5 µM; O96028; hit rate 0.54% among 310,000; in the data active = inhibition above about 50%
MITF TRPM1 inh – inhibitors of MITF-driven TRPM1 promoter in melanoma cells; AID 488899; inhibition, % at 12.5 µM; hit rate 0.83% among 330,000; SK-MEL-5 TRPM1 promoter luciferase, 24 h;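 active = mean inhibition across replicates of 60% or more, whatever share of single replicates reaches that level; inconclusive = some that reach 60%, reason not given; inactive = mean inhibition across replicates below 60%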
N-glyco inh – N-linked glycosylation inhibition; reporter increase, % at 12.5 µM; AID 588692; D54 ERlucT glycosylation luciferase reporter, 24 h; percent of 100 nM tunicamycin response; hit rate 0.23% among 360,000;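 active = mean luciferase reporter signal, scaled so untreated is 0 and the glycosylation-blocking control 100, at or above a set limit in every replicate; inconclusive = mean reaches the limit but not every replicate does; inactive = mean below the limit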;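 also: luciferase carries N-glycosylation sites so blocking glycosylation raises the light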
PfHsp90 set2 – inhibits growth of yeast expressing Plasmodium falciparum Hsp90; S. cerevisiae expressing PfHsp90, BacTiter-Glo ATP, 48 h; yeast lacking PDR1 and PDR3 efflux regulators; inhibition, % at 9.4 µM; hit rate 0.32% among 310,000;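 active = every replicate shows inhibition above about 80%, whatever the replicate mean, limit read from the data; inconclusive = mean inhibition reaches the set limit but some replicate falls short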
Hits are given with their value.

What do the screens show for `O=C(NCCCc1ccccc1)[C@H](CO)NC1(C(=O)NCCc2c[nH]c3ccccc23)CCCCC1`?
NSD2 HMT inh: inactive

How did CC(=O)n1cc(Nc2ccc([N+](=O)[O-])cc2)c2ccccc21 do in these assays?
MITF act: inactive; Wnt act: inactive; NSD2 HMT inh: inactive; MITF TRPM1 inh: inactive; N-glyco inh: inactive; PfHsp90 set2: inactive

What do the screens show for `O=C(Nc1ccc2c(c1)Cc1ccccc1-2)c1ccc(Br)o1`?
MITF act: inactive; Wnt act: inactive; NSD2 HMT inh: inactive; MITF TRPM1 inh: inactive; N-glyco inh: inactive; PfHsp90 set2: inactive

How did O=C1c2ccccc2S(=O)(=O)N1Cc1nc2ccccc2s1 do in these assays?
MITF act: inactive; MITF TRPM1 inh: 70.4; N-glyco inh: inactive; PfHsp90 set2: inactive

Results for Cc1ccc2ccccc2c1C(O)c1ncc(-c2ccc(C(F)(F)F)cc2)[nH]1 (stereo not given) ?
Wnt act: inactive; NSD2 HMT inh: inactive; N-glyco inh: inactive

What do the screens show for `COCCn1c(C)nnc1SCC(=O)Nc1ccccc1[N+](=O)[O-]`?
MITF act: inactive; Wnt act: 51; NSD2 HMT inh: inactive; MITF TRPM1 inh: inactive; N-glyco inh: inactive; PfHsp90 set2: inactive

How did Cc1cccc(/C=C/c2ccccc2)n1 do in these assays?
Wnt act: 46; N-glyco inh: inactive

How did Cc1ccc(S(=O)(=O)N2CCCc3nc(-c4ccc(Br)cc4)ccc32)cc1 do in these assays?
Wnt act: inactive; NSD2 HMT inh: inactive

What do the screens show for `Cc1ccc(S(=O)(=O)c2ncccc2[N+](=O)[O-])cc1`?
MITF act: inactive; Wnt act: inactive; NSD2 HMT inh: inactive; MITF TRPM1 inh: 77; N-glyco inh: inactive; PfHsp90 set2: inactive

Results for Cc1ccc(-n2nc3c(N4CCC(C(=O)NCCc5cccs5)CC4)nnc(C)c3c2C)cc1 ?
MITF act: inactive; Wnt act: inactive; NSD2 HMT inh: inactive; MITF TRPM1 inh: 89; N-glyco inh: inactive; PfHsp90 set2: inactive

Results for OC(c1ccccc1)c1nc(-c2cc3ccccc3o2)cs1 (stereo not given) ?
Wnt act: inactive; NSD2 HMT inh: inactive; N-glyco inh: inactive

What do the screens show for `COc1ccc(CN(CCN2CCOCC2)C(=O)c2ccccc2C)cc1OC`?
NSD2 HMT inh: inactive

What do the screens show for `Cn1cnc2cc(NCc3ccccc3Cl)ccc21`?
MITF act: inconclusive; Wnt act: inactive; NSD2 HMT inh: inactive; MITF TRPM1 inh: inactive; N-glyco inh: inactive; PfHsp90 set2: inactive

What do the screens show for `C[C@]1(O)CC(=O)C=C[C@H]1Nc1ccccc1`?
MITF act: inactive; Wnt act: inactive; MITF TRPM1 inh: inactive; N-glyco inh: 44; PfHsp90 set2: inactive

How did COc1ccc2c(c1)C(=O)N1[C@H]3c4cc(Cl)ccc4OC[C@@H]3[C@H](c3ccccc3)[C@]1(C)C(=O)N2 do in these assays?
MITF act: inactive; Wnt act: inactive; MITF TRPM1 inh: inactive; N-glyco inh: 38.3; PfHsp90 set2: inactive

How did Cc1ccccc1C(=O)N[C@H](C(=O)N1CCC[C@H]1C(=O)NCCc1ccccc1Cl)C1CCCCC1 do in these assays?
Wnt act: inactive; NSD2 HMT inh: inactive

How did O=C(NN=C1CCCC1)c1n[nH]c2c1CCCC2 do in these assays?
MITF act: inactive; Wnt act: 54.1; NSD2 HMT inh: inactive; MITF TRPM1 inh: inactive; N-glyco inh: inactive; PfHsp90 set2: inactive

Results for NC(=O)c1c(NC(=O)c2ccccc2)sc2c1CCc1ccccc1-2 ?
MITF act: inactive; NSD2 HMT inh: inactive; MITF TRPM1 inh: inactive; N-glyco inh: inactive; PfHsp90 set2: inactive

What do the screens show for `O=C(COC(=O)c1ccc(O)cc1)c1ccc2c(c1)OCCO2`?
MITF act: inactive; Wnt act: 38; NSD2 HMT inh: inactive; MITF TRPM1 inh: inactive; N-glyco inh: inactive

What do the screens show for `COc1ccc(NC(=O)c2csc3c2CCCC3)cc1`?
MITF act: inactive; Wnt act: inactive; NSD2 HMT inh: inactive; MITF TRPM1 inh: inactive; N-glyco inh: inactive; PfHsp90 set2: inactive

How did CN(Cc1ccsc1)C(=O)CCc1nnc(CCCc2ccccc2)o1 do in these assays?
MITF act: inactive; Wnt act: 33; NSD2 HMT inh: inactive; MITF TRPM1 inh: inactive; N-glyco inh: inactive; PfHsp90 set2: inactive

Results for CCN1C(=O)c2cccc3c(S(=O)(=O)Nc4ccccn4)ccc1c23 ?
Wnt act: inactive; MITF TRPM1 inh: inactive; N-glyco inh: 50
